In PubChem BioAssay (NCI):
The panel holds about 79,000 compounds, 15% with a hit somewhere; the sample as a whole holds those more often. The source made the active and inactive calls. Rule as the data show it: active = growth inhibition above about 70%; inactive = the rest.

Tests used:
[1] = NCI Yeast Anticancer Drug Screen. Data for the rad50 strain (AID 155);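 also: 0% = growth of vehicle-only cultures of the same strain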; conditions: S. cerevisiae rad50 strain growth inhibition; at 50.0 µM; stronger effect = higher value
Summary of the method: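 Relative growth inhibition (compound vs vehicle) was measured in yeast with a defined repair-gene alteration.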

[2] = NCI Yeast Anticancer Drug Screen. Data for the mec2-1 strain (AID 157); conditions: S. cerevisiae mec2-1 strain, at 50.0 µM, stronger effect = higher value
Summary of the method: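 Compounds were applied to mec2-1 yeast cells. Their growth was then compared with that of vehicle-treated cultures to give growth inhibition.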

[3] = NCI Yeast Anticancer Drug Screen. Data for the sgs1 mgt1 strain (AID 161);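 also: 0% = growth of cultures given vehicle only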; conditions: S. cerevisiae sgs1 mgt1 strain, at 50.0 µM, stronger effect = higher value
Summary of the method: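 Compounds are added to genetically altered yeast, and growth is compared with cultures given vehicle alone to give percent inhibition.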

[4] = NCI Yeast Anticancer Drug Screen. Data for the cln2 rad14 strain (AID 165);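 also: 0% = growth equal to vehicle treated cultures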; conditions: S. cerevisiae cln2 rad14 strain, at 50.0 µM, stronger effect = higher value
Summary of the method: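 Strain: cln2 rad14 yeast, altered in cell cycle control and DNA damage repair. Read-out: growth inhibition vs vehicle.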

[5] = NCI Yeast Anticancer Drug Screen. Data for the bub3 strain (AID 167); conditions: S. cerevisiae bub3 mutant strain, at 50.0 µM, stronger effect = higher value
Summary of the method: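 Screening used yeast with an engineered genetic alteration affecting cell cycle control. Compound-exposed cultures were compared with vehicle cultures, and reduced growth was taken as inhibition.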

[6] = NCI Yeast Anticancer Drug Screen. Data for the mlh1 rad18 strain (AID 175); conditions: S. cerevisiae mlh1 rad18 strain growth inhibition; at 50.0 µM; stronger effect = higher value
Summary of the method: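 A repair-deficient yeast strain is exposed to test compound, and growth is scored relative to vehicle-treated controls.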

Measured: growth inhibition

C[N+]12C(=O)CC3OCC=C4C[N+]5(C)CCC6(c7ccccc71)C2C3C4CC65O (stereo unspecified)
inactive: [1] -13.8% | [2] -34.5% | [3] -22% | [4] 11.2% | [5] -17.6% | [6] -14.8%

Clc1ccc(N=P(c2ccccc2)(c2ccccc2)c2ccccc2)cc1.[Cl][Cd][Cl]
inactive: [5] 64.2% | [6] 69%
active: [1] 95% | [2] 71% | [3] 81.8% | [4] 75.9%

CCOC(=O)CN(Cc1ccccc1)Cc1c(C(=O)c2ccccc2)c2ccccc2n1C(=O)c1ccccc1
inactive: [1] 3.75% | [2] -11.8% | [3] -10.9% | [4] -75.2% | [5] -16.6% | [6] -18.6%

[N-]=[N+]=NC12CC3CC(CC(C3)C1)C2
inactive: [1] -9.7% | [2] -6% | [3] -7.45% | [4] -9.35% | [5] -25.6% | [6] -20.2%

N#C[CH2][Sn]([c]1ccccc1)([c]1ccccc1)[c]1ccccc1
active: [1] 98.8% | [2] 98.8% | [3] 99% | [4] 98% | [5] 98.5% | [6] 98.9%

Cc1cc(NC(=O)Oc2ccc([N+](=O)[O-])cc2)ccc1S(=O)(=O)F
inactive: [1] 1.85% | [2] 39.4% | [3] 14.2% | [4] 4% | [5] 28.6% | [6] 35%

O=S(=O)(N=S(CCCl)CCCl)c1ccccc1
inactive: [1] 8.3% | [2] 11.3% | [3] 24.3% | [4] -7.95% | [5] 21.4% | [6] 21.4%

N#CC[CH2][Sn]([I])([c]1ccccc1)[c]1ccccc1
active: [1] 98.2% | [2] 98.8% | [3] 98% | [4] 98.5% | [5] 98.8% | [6] 98.1%

O=C([O-])c1ccccc1[SH2+].[Cr+3].[NH-]CC[NH-].[NH-]CC[NH-].[O-][Cl+3]([O-])([O-])O
inactive: [1] 11.9% | [2] -1.95% | [3] -11.8% | [4] -19.4% | [5] 1.35% | [6] -26.4%

COc1ccc(/C=C(/C)[N+](=O)[O-])cc1OC
active: [1] 99.3% | [2] 99.7% | [3] 99.3% | [4] 97.2% | [5] 99.7% | [6] 99.5%

Nc1ccc(S(=O)(=O)F)cc1
inactive: [1] -22% | [2] -54% | [3] -34.6% | [4] 16.8% | [5] -35.3% | [6] -22.2%

OCCC[n+]1cccc2ccccc21
inactive: [1] -11.2% | [2] 9.25% | [3] 1.1% | [4] -41.6% | [5] 0.95% | [6] -1.7%

C=Cn1nnc(N)n1
inactive: [1] -4.9% | [2] -0.45% | [3] -16.7% | [4] 4.55% | [5] 17.1% | [6] 9.05%

CC1NC1(c1ccccc1)n1ccnc1 (stereo unspecified)
inactive: [1] 13.4% | [2] -18.1% | [3] 5.8% | [4] -14.5% | [5] 11.4% | [6] 3.4%

O=C1CC(=O)NC(=S)N1
inactive: [1] 2.15% | [2] 21.1% | [3] -13.5% | [4] -21.4% | [5] 4.85% | [6] -5.75%

C[N+]1(C)C2CCC1CC(O)C2 (stereo unspecified)
inactive: [1] 5.45% | [2] -9.85% | [3] 3.55% | [4] 23.1% | [5] -6.35% | [6] 3.6%

CCCCCCN(CCCCCC)C1C=CCCC1 (stereo unspecified)
inactive: [1] -5.4% | [2] -11.2% | [3] 0.25% | [4] -32.6% | [5] -2.2% | [6] -4.15%

O=c1ccc2c(O)c3ccoc3cc2o1
inactive: [1] -14.7% | [2] -10% | [3] 5.7% | [4] -5.05% | [5] 3.45% | [6] -22.9%

C1CCN2CC34CC(CC5CCCN(C6CCCC3N6)C54)C2C1 (stereo unspecified)
inactive: [1] -19.5% | [2] -43.1% | [3] -22.1% | [4] 10.7% | [5] -36.3% | [6] -99.8%

Cc1ccc([P+](=O)O)cc1Cl
inactive: [1] -12.1% | [2] -3.75% | [3] -8.55% | [4] -9.25% | [5] 1.65% | [6] -3%

CCOP(=O)(OCC)Oc1ccc(S(C)=O)cc1 (stereo unspecified)
inactive: [1] -1.95% | [2] -14.8% | [3] -1% | [4] -10.2% | [5] 8.75% | [6] -0.25%

OC1(C#[C][Hg][C]#CC2(O)CCCCC2)CCCCC1
active: [1] 95.2% | [2] 89.5% | [3] 90.7% | [4] 97.3% | [5] 97.4% | [6] 95.4%

CC1(C)OC2COC(CN=[N+]=[N-])C2O1 (stereo unspecified)
inactive: [1] 14.4% | [2] 8.65% | [3] 0.9% | [4] -0.8% | [5] 3% | [6] -3.75%

COc1ccc(C2C=C(c3ccc4c(c3)OCO4)Oc3c2c(=O)oc2ccccc32)cc1OC (stereo unspecified)
inactive: [1] 11.5% | [2] 4.1% | [3] 10.1% | [4] 16.4% | [5] 22.7% | [6] 37%

CC(Nc1c([N+](=O)[O-])ccc(C(=O)NCCN(C)C)c1[N+](=O)[O-])C(=O)Nc1ccc(N(CCCl)CCCl)cc1 (stereo unspecified)
inactive: [1] -34.6% | [2] -9.75% | [3] 0.75% | [4] 7.35% | [5] -8.05% | [6] -7.75%

COc1ccc2c(c1O)CN1CCc3cc4c(cc3C1C2)OCO4 (stereo unspecified)
inactive: [1] 40.5% | [2] 22.1% | [3] 28.6% | [4] 25.9% | [5] 43.2% | [6] 19.9%

O=[N+]([O-])C(CO)CCCC(CO)[N+](=O)[O-] (stereo unspecified)
inactive: [1] 11.7% | [2] -6% | [3] 5.65% | [4] -37.1% | [5] -20.4% | [6] 11.4%

CN(C)CCNC(=O)c1cc([N+](=O)[O-])cc2c1Oc1ccccc1O2
inactive: [1] -7.05% | [2] -12.6% | [3] -7.35% | [4] 16.9% | [5] -7.2% | [6] -7.3%

CC1[N-]C(/C=N/O)NC(C)N1.CC1[N-]C(/C=N/O)NC(C)N1.[Br][Ni+2][Br] (stereo unspecified)
inactive: [1] -14.9% | [2] -10% | [3] -22.3% | [4] -19% | [5] 0.65% | [6] -15.7%

COc1ccc(N2CC=C(c3ccccc3)OP2(=O)N(CCCl)CCCl)cc1 (stereo unspecified)
inactive: [1] -49.8% | [2] -4.5% | [3] -3.45% | [4] 9.75% | [5] 6.4% | [6] -3.2%

NC(=O)c1cc([N+](=O)[O-])c([N+](=O)[O-])cc1N(CCCl)CCCl
inactive: [1] 14.4% | [2] 8.95% | [3] 27.2% | [4] 0.4% | [5] -3.8% | [6] 13.3%

N.N.N.N.N.NC(=O)c1nn[n-]n1.[Cl-].[Co+3]
inactive: [1] -27.2% | [2] -3% | [3] -9.45% | [4] 0% | [5] -27.3% | [6] -17.1%

c1cc2c(cc1NC1=NCCO1)CCC2
inactive: [1] 3.65% | [2] 4.65% | [3] 2.75% | [4] -31.6% | [5] 8.6% | [6] -0.65%

NC(Cc1ccc(Cl)cc1)c1nn[nH]n1 (stereo unspecified)
inactive: [1] -5.5% | [2] 1.25% | [3] -4.1% | [4] -22.4% | [5] 1.2% | [6] -7.7%

CCC1([N+](=O)[O-])COP(=O)(NCc2ccncc2)OC1 (stereo unspecified)
inactive: [1] 8.4% | [2] -8.4% | [3] -5.95% | [4] 10.6% | [5] -5.6% | [6] 12.3%

CCOC(OCC)c1ccc2c(c1)OCO2
inactive: [1] 5.65% | [2] -5.75% | [3] 13.2% | [4] 4.7% | [5] -0.05% | [6] 11.8%

CCCCC(=O)[O-].N.N.N.N.N.[Co+3].[O-][Cl+3]([O-])([O-])[O-]
inactive: [1] -19.9% | [2] 19.4% | [3] -18.4% | [4] 21.4% | [5] -0.3% | [6] -16%

CC(=O)CC(C)C(=O)O (stereo unspecified) (tested in a mixture with another compound)
inactive: [1] -5.9% | [2] -11% | [3] -16.6% | [4] -6.55% | [5] -5.6% | [6] -20.6%

C1CN1[PH+](N1CC1)N1CC1.[C-]#[O+].[C-]#[O+].[C-]#[O+].[C-]#[O+].[C-]#[O+].[W]
inactive: [1] -12.8% | [2] -3.85% | [3] -21% | [4] -43.9% | [5] 13.1% | [6] 3.1%

O=C(NC(CCS(=O)(=O)NCc1ccc(S(=O)(=O)F)cc1)C(=O)OCc1ccccc1)OCc1ccccc1 (stereo unspecified)
inactive: [1] 26.8% | [2] 5.7% | [3] 16.6% | [4] 15.4% | [5] 0.2% | [6] 29.9%

O=C(c1cc(N(CCCl)CCCl)c([N+](=O)[O-])cc1[N+](=O)[O-])N1CCOCC1
inactive: [1] -1.6% | [2] -3.55% | [3] 13.2% | [4] 3.55% | [5] 19.3% | [6] -3.75%
